# Many of the other results were omitted from the sample, so the strongest signals are more common in it than they were.
# B1: Aap brpt (Staphylococcus epidermidis) (protein)
# chain: VDGDPITSTEEIPFDKKREFDPNLAPGTEKVVQKGEPGTKTITTPTTKNPLTGEKVGEGEPTEKITKQPVDEIVHYGGEEIKTGHKDEFDPNAPKGSQTTQPGKPGVKNPDTGEVVTPPVDDVTKYGPVDGDPITSTEEIPFDKKREFDPNLAPGTEKVVQKGEPGTKTITTPTTKNPLTGEKVGEGEPTEKITKQPVDEIVHYGGEEIKPGHKDEFDPNAPKGSQEDVPGKPGVKNPDTGEVVTPPVDDVTKYGPVDGDSITSTEEIPFDKKREFDPNLAPGTEKVVQKGEPGTKTITTPTTKNPLTGEKVGEGEPTEKITKQPVDEIVHYGGEQIPQGHKDEFDPNAPVDSKTEVPGKPGVKNPDTGEVVTPPVDDVTKYGPVDGDSITSTEEIPFDKKREFDPNLAPGTEKVVQKGEPGTKTITTPTTKNPLTGEKVGEGKSTEKVTKQPVDEIVEYGPTK
# Legend:
# Assay in all cases: glycan array binding signal (z-score within array); higher = stronger binding
# Conditions in all cases: glycan notation: IUPAC condensed, linker removed
# [1] = target: GlcNAc(a1-4)Gal(b1-4)GalNAc
# Procedure, shortened: (§1)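 Columns mapping to the same glycan were averaged after glycan names were converted to IUPAC-condensed notation. The data come from 3228 arrays in the Consortium for Functional Glycomics database, limited to those with an available protein sequence. Binding is reported as a within-array Z-score averaged across arrays of one protein sequence and across linkers.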
# [2] = target: GlcNAc(a1-4)Gal(b1-4)GlcNAc(b1-3)Gal(b1-4)GlcNAc(b1-3)Gal(b1-4)GlcNAc
# Procedure, shortened: as §1
# [3] = target: GlcNAc(b1-2)[GlcNAc(b1-4)]Man(a1-3)[GlcNAc(b1-4)][GlcNAc(b1-2)[GlcNAc(b1-6)]Man(a1-6)]Man(b1-4)GlcNAc(b1-4)[Fuc(a1-6)]GlcNAc
# Procedure, shortened: as §1
# [4] = target: GlcNAc(b1-2)[GlcNAc(b1-6)]Man(a1-6)[GlcNAc(b1-2)Man(a1-3)]Man(b1-4)GlcNAc(b1-4)[Fuc(a1-6)]GlcNAc
# Procedure, shortened: as §1
# [5] = target: GlcNAc(b1-3)Gal(b1-4)GlcNAc(b1-3)Gal(b1-4)GlcNAc
# Procedure, shortened: as §1
# [6] = target: GlcNAc(b1-3)Gal(b1-4)GlcNAc(b1-3)Gal(b1-4)GlcNAc(b1-2)Man(a1-3)[GlcNAc(b1-3)Gal(b1-4)GlcNAc(b1-3)Gal(b1-4)GlcNAc(b1-2)Man(a1-6)]Man(b1-4)GlcNAc(b1-4)[Fuc(a1-6)]GlcNAc
# Procedure, shortened: as §1
# [7] = target: GlcNAc(b1-3)Gal(b1-4)GlcNAc(b1-3)Gal(b1-4)GlcNAc(b1-2)[GlcNAc(b1-3)Gal(b1-4)GlcNAc(b1-3)Gal(b1-4)GlcNAc(b1-6)]Man(a1-6)[GlcNAc(b1-3)Gal(b1-4)GlcNAc(b1-3)Gal(b1-4)GlcNAc(b1-2)Man(a1-3)]Man(b1-4)GlcNAc(b1-4)[Fuc(a1-6)]GlcNAc
# Procedure, shortened: as §1
# [8] = target: GlcNAc(b1-4)GlcNAc(b1-4)GlcNAc(b1-4)GlcNAc(b1-4)GlcNAc
# Procedure, shortened: as §1
# [9] = target: Man(a1-2)Man(a1-3)[Man(a1-2)Man(a1-6)]Man
# Procedure, shortened: as §1
# [10] = target: Man(a1-2)Man(a1-3)[Man(a1-2)Man(a1-6)]Man(a1-6)[Man(a1-2)Man(a1-2)Man(a1-3)]Man
# Procedure, shortened: as §1
# [11] = target: Man(a1-3)[Man(a1-6)]Man(a1-6)[Man(a1-2)Man(a1-3)]Man(b1-4)GlcNAc(b1-4)GlcNAc
# Procedure, shortened: as §1
# [12] = target: Man(a1-3)[Man(a1-6)]Man(a1-6)[Man(a1-3)]Man
# Procedure, shortened: as §1
# [13] = target: Man(a1-6)Man
# Procedure, shortened: as §1
# [14] = target: Neu5Ac(a2-3)Gal(b1-4)GlcNAc(b1-3)Gal(b1-4)GlcNAc(b1-3)Gal(b1-4)GlcNAc(b1-2)Man(a1-3)[Neu5Ac(a2-3)Gal(b1-4)GlcNAc(b1-3)Gal(b1-4)GlcNAc(b1-3)Gal(b1-4)GlcNAc(b1-2)Man(a1-6)]GalNAc
# Procedure, shortened: as §1
# [15] = target: Neu5Ac(a2-3)Gal(b1-4)GlcNAc(b1-3)Gal(b1-4)GlcNAc(b1-3)[Neu5Ac(a2-3)Gal(b1-4)GlcNAc(b1-3)Gal(b1-4)GlcNAc(b1-6)]GalNAc
# Procedure, shortened: as §1
# [16] = target: Neu5Ac(a2-3)Gal(b1-4)GlcNAc(b1-3)[Neu5Ac(a2-3)Gal(b1-4)GlcNAc(b1-6)]GalNAc
# Procedure, shortened: as §1
# [17] = target: Neu5Ac(a2-3)Gal(b1-4)GlcNAc(b1-6)[Gal(b1-3)]GalNAc
# Procedure, shortened: as §1
# [18] = target: Neu5Ac(a2-3)Gal(b1-4)[Fuc(a1-3)]GlcNAc(b1-2)Man
# Procedure, shortened: as §1
# [19] = target: Neu5Ac(a2-6)Gal(b1-3)GlcNAc(b1-3)[Gal(b1-4)GlcNAc(b1-6)]Gal(b1-4)Glc
# Procedure, shortened: as §1
# [20] = target: Neu5Ac(a2-6)Gal(b1-4)GlcNAc
# Procedure, shortened: as §1
# [21] = target: Neu5Ac(a2-6)Gal(b1-4)GlcNAc(b1-2)Man(a1-6)Man(b1-4)GlcNAc(b1-4)GlcNAc
# Procedure, shortened: as §1
# [22] = target: Neu5Ac(a2-6)Gal(b1-4)GlcNAc(b1-3)Gal(b1-4)GlcNAc(b1-3)[Neu5Ac(a2-6)Gal(b1-4)GlcNAc(b1-3)Gal(b1-4)GlcNAc(b1-6)]GalNAc
# Procedure, shortened: as §1
# [23] = target: Neu5Ac(a2-6)Gal(b1-4)GlcNAc(b1-3)Gal(b1-4)GlcNAc(b1-6)[Gal(b1-3)]GalNAc
# Procedure, shortened: as §1
# [24] = target: Neu5Ac(a2-6)Gal(b1-4)GlcNAc(b1-6)[Gal(b1-3)GlcNAc(b1-3)]Gal(b1-4)Glc
# Procedure, shortened: as §1
# [25] = target: Neu5Ac(a2-6)GalNAc
# Procedure, shortened: as §1
# [26] = target: Neu5Ac(a2-6)GalNAc(b1-4)GlcNAc
# Procedure, shortened: as §1
# [27] = target: Neu5Ac(a2-6)GalNAc(b1-4)GlcNAc6S
# Procedure, shortened: as §1
# [28] = target: Neu5Ac(a2-6)GlcNAc(b1-4)GlcNAc
# Procedure, shortened: as §1
# [29] = target: Neu5Ac(a2-8)Neu5Ac(a2-3)Gal(b1-4)Glc
# Procedure, shortened: as §1
binder,measurement,setting,value
B1,glycan array binding signal (z-score),[1],-1.15
same,glycan array binding signal (z-score),[2],0.541
same,glycan array binding signal (z-score),[3],0.314
same,glycan array binding signal (z-score),[4],-0.222
same,glycan array binding signal (z-score),[5],-0.363
same,glycan array binding signal (z-score),[6],2.65
same,glycan array binding signal (z-score),[7],3.02
same,glycan array binding signal (z-score),[8],-1.51
same,glycan array binding signal (z-score),[9],-0.923
same,glycan array binding signal (z-score),[10],2.59
same,glycan array binding signal (z-score),[11],2.29
same,glycan array binding signal (z-score),[12],-1
same,glycan array binding signal (z-score),[13],1.21
same,glycan array binding signal (z-score),[14],1.19
same,glycan array binding signal (z-score),[15],0.565
same,glycan array binding signal (z-score),[16],0.328
same,glycan array binding signal (z-score),[17],-0.96
same,glycan array binding signal (z-score),[18],0.096
same,glycan array binding signal (z-score),[19],-0.86
same,glycan array binding signal (z-score),[20],-0.403
same,glycan array binding signal (z-score),[21],-0.15
same,glycan array binding signal (z-score),[22],2.85
same,glycan array binding signal (z-score),[23],2.73
same,glycan array binding signal (z-score),[24],0.258
same,glycan array binding signal (z-score),[25],1.84
same,glycan array binding signal (z-score),[26],0.115
same,glycan array binding signal (z-score),[27],-0.313
same,glycan array binding signal (z-score),[28],2.43
same,glycan array binding signal (z-score),[29],-0.002
